# Measurements from PubChem BioAssay (NCI).
# The panel holds about 83,000 compounds, 20% with a hit somewhere; the sample as a whole holds those more often.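 Percent growth is the endpoint: 0 to 100 indicates growth inhibition (40 means 60% inhibition), 0 means no net growth, and negative values indicate cell death.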 Unmarked numbers belong to inactive results. Active and inactive are the calls of the source. How the source made its calls: active means growth percent below 10; inactive means the rest.
# Legend:
# Assay in all cases: NCI-60 one-dose screen, 48 h (100 = growth as untreated, 0 = no growth, -100 = all killed)
# DU-145 prostate = conditions: 10 µM unless noted
# K-562 leukemia = conditions: 10 µM unless noted
# MALME-3M melanoma = conditions: 10 µM unless noted
# MDA-MB-231 breast = conditions: 10 µM unless noted
# RXF 393 renal = conditions: 10 µM unless noted
# SF-268 CNS = conditions: 10 µM unless noted
# SF-295 CNS = conditions: 10 µM unless noted
# SF-539 CNS = conditions: 10 µM unless noted
# UACC-257 melanoma = conditions: 10 µM
# M14 melanoma = conditions: 10 µM unless noted
# HCT-15 colon = conditions: 10 µM unless noted
# HT29 colon = conditions: 10 µM unless noted
# SNB-19 CNS = conditions: 10 µM unless noted
# U251 CNS = conditions: 10 µM unless noted
# PC-3 prostate = conditions: 10 µM unless noted
# SK-MEL-5 melanoma = conditions: 10 µM unless noted
# UACC-62 melanoma = conditions: 10 µM unless noted
# LOX IMVI melanoma = conditions: 10 µM unless noted
# SK-MEL-28 melanoma = conditions: 10 µM unless noted
SMILES,growth (DU-145 prostate) [%],growth (K-562 leukemia) [%],growth (MALME-3M melanoma) [%],growth (MDA-MB-231 breast) [%],growth (RXF 393 renal),growth (SF-268 CNS) [%],growth (SF-295 CNS),growth (SF-539 CNS),growth (UACC-257 melanoma) [%],growth (M14 melanoma),growth (HCT-15 colon),growth (HT29 colon) [%],growth (SNB-19 CNS) [%],growth (U251 CNS),growth (PC-3 prostate) [%],growth (SK-MEL-5 melanoma),growth (UACC-62 melanoma),growth (LOX IMVI melanoma),growth (SK-MEL-28 melanoma) [%]
COc1ccc(-c2nnc(SCc3ccc(O)c4ncccc34)n2-c2ccccc2)cc1,24.8,13.3,10.6,30.9,7.27% (active),18.1,-1.96% (active),4.55% (active),13.6,-13.5% (active),9.65% (active),59.2,14.4,11.2%,20.7,-11% (active),2.62% (active),-10.9% (active),
Oc1ccc(CSc2nnc(-c3ccc(Br)cc3)n2-c2ccccc2)c2cccnc12,39.2,15.8,52,59.2,71.5%,32.7,6.74% (active),16.8%,25.2,30.1%,15.7%,89.6,17.8,7.75% (active),29.5,12%,0.404% (active),36.2%,40.9
CN(C)C(=O)c1ccccc1-n1cnc2ccccc2c1=O,105,108,103,100,107%,94.6,103%,95.5%,98.5,101%,97.5%,103,95.2,99.3%,97.2,101%,96.9%,,
CC(C)N=C(N/C(N)=N/c1nc2ccccc2s1)NC(C)C,85.6,23.1,75.4,56.3,51.9%,81.3,43.8%,52.3%,87.9,58%,62.5%,31.7,48.2,57.6%,64,62.5%,61.4%,1.73% (active),74.6
